Measured values published in PubChem BioAssay (NCI).
This is part of a sample that, as a whole, favours compounds with a hit. Of some 83,000 tested, about 20% had one in any assay.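 48-hour exposure, single concentration, 96-well plates; percent growth endpoint where 0 means no net growth. Active: below 10.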 Unmarked numbers belong to inactive results. Calls of active or inactive are those of the source.

Tests used:
Test in all cases: NCI-60 one-dose screen, 48 h (100 = growth as untreated, 0 = no growth, -100 = all killed)
Details in all cases: 10 µM unless noted
SK-MEL-2 melanoma = system: SK-MEL-2 melanoma
EKVX NSCLC = system: EKVX NSCLC
SN12C renal = system: SN12C renal
UO-31 renal = system: UO-31 renal
TK-10 renal = system: TK-10 renal
ACHN renal = system: ACHN renal
CAKI-1 renal = system: CAKI-1 renal
A498 renal = system: A498 renal
CCRF-CEM leukemia = system: CCRF-CEM leukemia
MOLT-4 leukemia = system: MOLT-4 leukemia
RPMI-8226 leukemia = system: RPMI-8226 leukemia
OVCAR-8 ovarian = system: OVCAR-8 ovarian
OVCAR-5 ovarian = system: OVCAR-5 ovarian
OVCAR-4 ovarian = system: OVCAR-4 ovarian
SK-OV-3 ovarian = system: SK-OV-3 ovarian
IGROV1 ovarian = system: IGROV1 ovarian
OVCAR-3 ovarian = system: OVCAR-3 ovarian
HS 578T breast = system: HS 578T breast
NCI/ADR-RES ovarian = system: NCI/ADR-RES ovarian

| Compound | growth (SK-MEL-2 melanoma) | growth (EKVX NSCLC) | growth (SN12C renal) | growth (UO-31 renal) | growth (TK-10 renal) | growth (ACHN renal) | growth (CAKI-1 renal) | growth (A498 renal) | growth (CCRF-CEM leukemia) | growth (MOLT-4 leukemia) | growth (RPMI-8226 leukemia) | growth (OVCAR-8 ovarian) | growth (OVCAR-5 ovarian) | growth (OVCAR-4 ovarian) | growth (SK-OV-3 ovarian) | growth (IGROV1 ovarian) | growth (OVCAR-3 ovarian) | growth (HS 578T breast) | growth (NCI/ADR-RES ovarian) |
| --- | --- | --- | --- | --- | --- | --- | --- | --- | --- | --- | --- | --- | --- | --- | --- | --- | --- | --- | --- |
| CN1CCN(c2ccc(-c3ccc4ncc(C#N)c(Nc5ccc(F)c(Cl)c5)c4c3)cn2)CC1 | 49.7% | 48.4% | 62.5% | 28.7% | 34.1% | 17.4% | 27.2% | -7.02% (active) | 37.8% | 38.2% | 14.9% | 59.8% | 60.8% | 52.2% | 25.8% | 8.52% (active) | 58.6% | 52.2% | 67.8% |
| C#C[C@]1(O)CC[C@H]2[C@@H]3CC=C4c5sc(Nc6ccccc6)nc5CC[C@]4(C)[C@H]3CC[C@@]21C | 16.7% | 36.3% | 29.2% | 13.5% | 56.8% | 20.1% | 21.5% | -37.1% (active) | 6.66% (active) | 7.73% (active) | -32.1% (active) | 33.8% | 52% | 51.6% | -35.3% (active) | 46.7% | 31.5% | -19.9% (active) | 38.2% |
| O=C(O)C(c1ccccc1)N1C(=O)CSC1=S (centres undefined) | 102% | 98% | 97% | 94.3% | 95.7% | 102% | 89.3% | 83.9% | 105% | 99.9% | 114% | 101% | 101% | 109% | 101% | 107% | 106% | 100% | 106% |
| Cc1cc(O)c(C2=NN(c3ccc(S(N)(=O)=O)cc3)C(c3ccccc3O)C2)cc1Cl (centres undefined) | 17.4% | -2.37% (active) | 15.1% | 9.61% (active) | 41.5% | 7.54% (active) | -13.6% (active) | 20.6% | 12.9% | -57.4% (active) | 15.4% | 4.04% (active) | -15.1% (active) | 44% | 34.1% | 0.983% (active) | -45.8% (active) | 8.33% (active) | 1.92% (active) |
| Clc1ccc(C(/C=C/c2sc(Cl)nc2Cl)=N/Nc2cc(Cl)cc(Cl)c2)cc1 | 106% | 103% | 100% | 83% | 119% | 102% | 98.2% | 101% | 94.5% | 96.6% | 98.1% | 104% | 104% | 100% | 98.9% | 89.7% | 103% | 98.3% | 104% |
| O=C(CCOCCNC(=O)COc1ccc2c(c1)OCC(c1ccc(F)cc1)C2=O)NCCCC(O)(P(=O)(O)O)P(=O)(O)O (centres undefined) | 104% | 94.5% | 103% | 95.3% | 114% | 102% | 94.7% | 89% | 96.7% | 99.3% | 108% | 104% | 103% | 99.2% | 108% | 118% | 104% | 105% | 107% |
| CC[C@H](C)C(=O)O[C@H]1CCC=C2C=C[C@H](C)[C@H](CC[C@@H]3CC=CC(=O)O3)[C@H]21 | 81.7% | 110% | 67.7% | 71.8% | 105% | 86.9% | 90.5% | 97% | 6.89% (active) | 45.6% | 0.207% (active) | 82% | 112% | 103% | 99.6% | 83.9% | 73.2% | 109% | 90.9% |
| CN1CCN(c2ccc(-c3cc4c(Nc5ccc(F)c(Cl)c5)ncnn4c3)cn2)CC1 | 109% | 100% | 90.5% | 88.2% | 76.7% | 82.6% | 96.3% | 86.7% | 42.9% | 93.6% | 3.77% (active) | 77.1% | 97.8% | 88.4% | 110% | 89.5% | 98.6% | 76.9% | 83.6% |
| Cc1cc2nc3ccc(N=Nc4ccc(N(C)C)cc4)cc3n(-c3ccccc3)c-2cc1=N | -94.6% (active) | -94.6% (active) | -52.8% (active) | -91.2% (active) | -82.2% (active) | -92% (active) | -96.5% (active) | -46.9% (active) | -47.3% (active) | 0.81% (active) | -63.5% (active) | -22% (active) | -78.5% (active) | -93.2% (active) | -78% (active) | -88.8% (active) | -85% (active) | -25.3% (active) | 4.97% (active) |
| CCN(CC)Cc1cc(Nc2c3ccc(Cl)cc3nc3ccc(OC)cc23)ccc1O | 101% | 76.2% | 56.6% | 34.2% | 96.6% | 59.7% | 69.8% | 77.2% | 60.4% | 22.6% | 21.7% | 37.5% | 51.2% | 58.6% | 54.7% | 29.6% | 56.6% | 72.7% | 42.3% |
| CCCCCCCCCCCCCCCCCCOc1ccccc1CC(=O)OCC[N+](CC)(CC)CC | -10.1% (active) | 43.4% | 15.2% | 89.5% | 38.5% | 64.4% | 35.6% | 65.9% | 15.7% | 12.8% | -3.45% (active) | 17.7% | 41% | 19.1% | 66.2% | -26.9% (active) | 31.4% | 38.2% | 95.9% |
| Cc1nc(/N=C(\N)NC(=O)Nc2cccc(Cl)c2)sc1C | 72% | 68.3% | 86.4% | 84% | 111% | 78.4% | 48.6% | 42.4% | 68.4% | 58.4% | 77% | 94.5% | 96.3% | 99.3% | 87.7% | 63.1% | 81.5% | 68.8% | 42.3% |
| CCOC(=O)/C=C1\S/C(=N\Nc2ccc([N+](=O)[O-])cc2[N+](=O)[O-])N(Cc2ccccc2)C1=O | 102% | 86.4% | 57.3% | 66.4% | 115% | 84.3% | 81.1% | 70.4% | 39.6% | 67.5% | 7.78% (active) | 73.4% | 95% | 69.2% | 104% | 88.5% | 83.5% | 84.3% | 75.2% |
| COc1ccc(-c2nn(C(=O)c3cc(OC)c(OC)c(OC)c3)c3cc(N)ccc23)cc1 | 55.8% | 30.8% | 22.9% | 23.7% | 60.8% | 11.4% | 46.2% | -8.28% (active) | 17% | 13.7% | 21.7% | 15.9% | 39.2% | 58.1% | 31.5% | 23.9% | 0.527% (active) | 35% | 15.6% |
| Fc1cc(-c2nnc3n2NC(=Nc2ccc(Cl)cc2)CS3)c(Cl)cc1Cl | 88.3% | 95.2% | 108% | 65.6% | 91.6% | 95.2% | 94.2% | 77.8% | 214% | 87% | 66.9% | 94.9% | 80.3% | 89.9% | 89.8% | 57.2% | 91.6% | 89.3% | 88.3% |
| CCOc1ccc2nc(SCc3nc4n(n3)S(=O)(=O)c3ccccc3N4C)sc2c1 | 17.9% | 14% | 22.2% | -46.3% (active) | -8.01% (active) | 4.84% (active) | -39.5% (active) | -25.8% (active) | 3.93% (active) | 4.81% (active) | 30.7% | 27.7% | -9.82% (active) | 31.2% | 35.3% | -30.9% (active) | 37.5% | -59.3% (active) | 6.82% (active) |
